Experimental data taken from PubChem BioAssay AID898 (University of Pittsburgh Molecular Library Screening Center, 2007).
About 220 (0.16%) of roughly 140,000 compounds were called active. This is one part of a sample in which actives are shown more often than they occur. No stated cut-off is given here; in the data, active means inhibition above about 50%; inactive means the rest.

system: YopH tyrosine phosphatase [Yersinia enterocolitica]; assay: YopH tyrosine phosphatase inhibitors, primary screen, biochemical, fluorescence Ex485/Em525 (AID 898); settings: stronger effect = higher value, concentration not given here

SMILES | inhibition
Cc1cc([N+](=O)[O-])nn1CC(=O)Nc1ccc(Cc2ccncc2)cc1 | -27.8% (inactive)
C=CCNCCCCOc1ccccc1 | -29.1% (inactive)
Cc1ccc(S(=O)(=O)Nc2nc(C)cc(N/N=C/c3ccc(O)cc3)n2)cc1 | -24.5% (inactive)
O=C(OCc1ccc(Br)cc1)c1cccc(-c2nnc(-c3ccccc3)o2)c1 | -11.6% (inactive)
COc1cc(/C=N/NC(=O)c2ccccc2)ccc1OS(=O)(=O)c1ccccc1 | -12.8% (inactive)
CCCNC(=O)OC[C@H]1O[C@H](CCO/N=C/[C@@H](NS(=O)(=O)c2ccc(C)cc2)[C@H](C)/C=C/CC(=O)OC)C=C[C@@H]1Oc1ccc(OC)cc1 | -21.3% (inactive)
Brc1ccc(C2CC(c3ccccc3)=Nc3ccccc3N2)cc1 (centres undefined) | -11.5% (inactive)
Cc1ccc(-n2c(SCC(=O)Nc3ncc(Cl)cc3Cl)nc3ccccc32)cc1 | 8.79% (inactive)
NC1=NN(c2cccc(C(=O)O)c2)C(=O)C1 | -7.9% (inactive)
Cc1coc2c(O)cc3c(c12)OC1(N2CCCCC2)C(=O)NCCCC31 (centres undefined) | 73% (active)
Cc1cc(C)c(C2C3=C(Nc4c2c(C)nn4-c2ccccn2)c2ccccc2C3=O)c(C)c1 (centres undefined) | -0.15% (inactive)
COc1ccc(Br)cc1CN(C)CC(=O)Nc1cc(Cl)cc(Cl)c1 | -5.01% (inactive)
COc1ccc(-n2c(C)cc(C(=O)CN3C(=O)NC4(CCc5ccccc54)C3=O)c2C)cc1 (centres undefined) | -19.6% (inactive)
CCOc1ncccc1C(=O)N(C)CC(=O)Nc1ccc(F)cc1 | -16.5% (inactive)
COCCCNC(=O)Cn1cc(/C=C(\C#N)C(=O)N2CCN(c3ccccc3)CC2)c2ccccc21 | -25.6% (inactive)
CC(=O)c1ccc(NC(=S)NC(=O)CC(C)C)cc1 | -2.98% (inactive)
COC(=O)Cc1csc(/N=C/c2c(O)n(-c3cccc(C(F)(F)F)c3)c(=O)c3ccccc23)n1 | -22.8% (inactive)
CN(CC(=O)NCCc1ccccc1)S(=O)(=O)c1cnc[nH]1 | -21% (inactive)
C/C(=N/NC(=S)Nc1ccccc1)c1ccc2c(c1)OCO2 | -22.5% (inactive)
CC1(C)C2CC=C(/C=N/NC(=O)c3ccc(Cl)cc3)C1C2 (centres undefined) | -29.6% (inactive)
CC(=O)Nc1ccc(S(=O)(=O)N2CCN(c3ccc([N+](=O)[O-])c(NCCN4CCOCC4)c3)CC2)cc1 | -27.6% (inactive)
O=C(NCCOc1ccccc1Cl)C(=O)Nc1ccccc1 | -35.1% (inactive)
CC(C)Cc1nn2c(=O)cc(O)nc2s1 | -35.6% (inactive)
Cc1ccc(N(C(=O)C(F)(F)F)C(C(=O)NC2CCCCC2)c2ccncc2)cc1C (centres undefined) | -8.07% (inactive)
